Screens from PubChem.
CCT modulator: High-Throughput Screening for Modulators of Cytosolic Chaperonin Activity; activity change, % (concentration not given with the values), hits read low; 0.3% of 360,000 active; purified chaperonin ATPase assay, HTRF ADP detection, 30 min; in the data active = activity change below about -30%; also: % is scaled to controls: 0 for no effect and ±100 for the full control effect
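ATPase activity: ADP formed was measured by HTRF Transcreener (665/615 nm ratio) after 30 min at 37 deg C with 10 uM ATP. Compounds screened at one 76 uM concentration against 40 or 20 nM TRiC in Tris pH 7.4/KCl/MgCl2/DTT buffer.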
Epigenetic derep: Quantitative High-Throughput Screen for Regulators of Epigenetic Control; Potency, µM (highest dose often 53.9 µM), without a hit: top-dose GFP activation, actives largely listed as activators; 0.2% of 280,000 active; murine LDR cells, GFP reporter derepression, 30 h; also: potency is read from the fitted curve at half-maximal effect; % of control where 0% means no effect; nearly all actives have a fitted effect of over 60% in size
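Murine LDR cells bearing a silenced CMV-driven GFP reporter were exposed to compound for 30 h at 37 C. After PBS washes, GFP-positive cells (20-120 um objects) counted by laser-scanning microplate cytometry.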
Mm-Cpn inhibitor: Inhibitors of TCP-1 ring complex (TRiC) of Methanococcus maripaludis (MmCpn): qHTS. Chaperonin Mm-Cpn (Methanococcus maripaludis). purified Mm-Cpn ATPase, ADP Transcreener TR-FRET. Potency, µM (highest dose often 76.9 µM), for the others: at the highest dose activity, negative = inhibition, hits mostly inhibitors. 0.031% of 330,000 active. AID 504842, 2011; also: potency is read from the fitted curve at half-maximal effect; % is scaled to controls: 0 for no effect and ±100 for the full control effect; nearly all actives have a fitted effect of over 80% in size
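25 nM Mm-CPN + cpd, 10 min 37°C; + 10 uM ATP, 30 min 37°C; buffer 30 mM Tris pH 7.4, 100 mM KCl, 5 mM MgCl2, 1 mM DTT; Transcreener ADP HTRF detection 30 min RT.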
pAkt inh: HTS Assay for Inhibitors of Akt Phophorylation: Primary Screen; activity change, % for hits at 50 µM; AID 651550, 2012; 0.32% of 360,000 active; Neuro2A IGF-stimulated pAkt S473 HTRF, 20 min; stronger effect = lower value; in the data active = activity change below about -80%; inconclusive = mostly about -51% to -80%; also: % is scaled to controls: 0 for no effect and ±100 for the full control effect
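Single-point screen (50 µM final compound) in Neuro2A cells stimulated 20 min with 6 nM IGF at 37 deg C. After lysis, Ser473-phosphorylated Akt read by HTRF (ex 330 nm, em 615/665 nm) as the 665/615 ratio.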
uPA generation: qHTS for Inhibitors of Cell Surface uPA Generation. cell surface uPA generation assay, qHTS. Potency, µM (series often up to 38.3 µM), without a hit: top-dose activity change, negative = inhibition, actives largely listed as inhibitors. 0.31% of 330,000 active. AID 540303, 2011; active = well fitted inhibition curve with a large enough effect; inconclusive = small, poorly fitted or top-dose-only effect; inactive = no such curve, though single readings can be large or run the other way; tested in mouse RAW 264.7 cells; also: potency is read from the fitted curve at half-maximal effect; % is scaled to controls: 0 for no effect and ±100 for the full control effect; nearly all actives have a fitted effect of over 55% in size
MBNL1 CUG block: qHTS Assay for Inhibitors of MBNL1-poly(CUG) RNA binding. TR-FRET MBNL1-His/biotin-(CUG)12 binding, 665/545 ratio. Potency, µM (doses to about 57.5 µM), for the others: at the highest dose activity change, negative = inhibition, most hits filed as inhibitors. 0.036% of 280,000 active; active = well fitted inhibition curve with a large enough effect in the signal ratio, with a control signal flat, not every such curve was filed as active; inconclusive = small, poorly fitted or top-dose-only effect, or effect the other way, or a change in a side signal; inactive = no such curve, though single readings can be large or run the other way; the % refers to the signal ratio; also: potency is read from the fitted curve at half-maximal effect; % is scaled to controls: 0 for no effect and ±100 for the full control effect
Target sequence (Q9NR56 whole entry, looked up): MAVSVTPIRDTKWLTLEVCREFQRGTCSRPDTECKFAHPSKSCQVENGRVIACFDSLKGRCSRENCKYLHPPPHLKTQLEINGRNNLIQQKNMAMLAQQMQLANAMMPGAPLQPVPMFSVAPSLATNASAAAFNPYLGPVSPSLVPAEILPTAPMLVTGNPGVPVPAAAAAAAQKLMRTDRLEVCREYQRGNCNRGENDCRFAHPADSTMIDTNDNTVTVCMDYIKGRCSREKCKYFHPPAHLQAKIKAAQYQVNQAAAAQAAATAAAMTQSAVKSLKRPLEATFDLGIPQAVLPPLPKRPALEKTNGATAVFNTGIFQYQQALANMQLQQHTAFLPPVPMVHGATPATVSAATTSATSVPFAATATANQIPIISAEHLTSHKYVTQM
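Inhibition of protein-RNA binding appears as loss of TR-FRET between terbium anti-His antibody on MBNL1-His and streptavidin-XL665 on biotin-(CUG)12. Activity is normalized to buffer-only and uninhibited-complex controls.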
The depositor's hits bear a star; i = inactive; ? = inconclusive; · = no result shown; ! = a repeat was not active; [ ] = another dose, or the depositor's remark. Most compounds without a hit are left out; they make up all but 0.97% or so of the library. Unless noted, calls follow the shape of the dose curve; as a rule, active = well fitted curve in the direction sought with a large enough effect; inconclusive = small, poorly fitted or top-dose-only effect, or another doubt; inactive = no such curve, though single readings can be large; an effect the other way counts as inactive or inconclusive.

SMILES | CCT modulator | Epigenetic derep | Mm-Cpn inhibitor | pAkt inh | uPA generation | MBNL1 CUG block
CS(=O)(=O)Nc1cccc(-c2ccc3nncn3c2)c1 | 0.0 | · | · | i | · | ·
Cc1ccccc1-n1nc2c(c1NC(=O)C(C)C)CS(=O)(=O)C2 | -0.4 | · | -0.5% | i | 0.9% | -4.8%
CC/C=C/C(=O)N1CC2(CC(c3cccc(NC(=O)CC(c4ccccc4)c4ccccc4)c3)=NO2)C[C@@H]1C(N)=O (stereo not given in full) | -33.2* | -1.6% | 1.8% | i | -2.6% | -2.1%
CCOC(=O)c1cc(CC)sc1NC(=O)c1cc(OCC)c(OCC)c(OCC)c1 | -4.5 | 0.9% | -1.6% | i | · | 0.6%
CC(C)(C)C(=O)NCc1ccc(C(=O)CSc2nnc3n2CCCCC3)s1 | -1.7 | · | · | i | · | ·
CC(C)NC(=O)N(C)C[C@@H]1Oc2ccc(NC(=O)CCN3CCOCC3)cc2CC(=O)N([C@@H](C)CO)C[C@@H]1C | 0.5 | · | 0.3% | i | 8.7% | ·
CCn1c(-c2ccccc2Cl)nn(CC(=O)Nc2ccc(OC)cc2)c1=S | 1.5 | -1.2% | -3.5% | -105.8%* | 1.8% | -8.8%
Cc1ccc(S(=O)(=O)N(CC(=O)O)Cc2cccc(C)c2)cc1 | · | 9.6% | · | · | · | ·
O=C(Nc1ccccc1)C1=C(c2ccccc2)S(=O)(=O)CCS1(=O)=O | -55.0* | -2.6% | -4.9% | i | -14.5% | -3.1%
C=CC(=O)Oc1ccc(N2Cc3ccccc3C2=O)cc1 | 1.2 | · | · | i | 5.01µM* | ·
CCc1nnc(NC(=O)CCC(=O)N2CCN(Cc3ccccc3)CC2)s1 | -93.4* | -1.9% | -0.2% | i | 4.6% | -0.1%
Cc1ccccc1OCc1nnc(SCC(=O)Nc2ccc3c(c2)oc2ccccc23)n1C | 0.9 | 0.8% | -0.2% | -99.7%* | · | 4.5%
Cc1cccc(-n2c(Cc3ccccc3)nnc2SCC(=O)N2CCOCC2)c1 | -4.7 | -5.5% | 0.1% | i | -2.4% | 7.2%
COC(=O)c1[nH]c2c(c1C)C(=O)CC(c1cc(OC)ccc1OC)C2 (stereo not given) | -2.0 | 1.5% | -1.2% | i | 5.62µM* | -0.3%
O=c1oc2ccccc2c(Nc2cccc3cccnc23)c1[N+](=O)[O-] | -0.1 | -1.9%[10.1 µM] | 0.9% | i | -5.7% | ?
CCCCC(=O)Nc1ccc2c(c1)oc1ccccc12 | -0.3 | -1.2% | 2.1% | i | -3.8% | 14.7%
Cc1cc(C(=O)CN2c3cccc4cccc(c34)S2(=O)=O)c(C)n1C | -1.1 | · | 0.3% | i | 2µM* | ·
CCOC(=O)/C(C#N)=C/Nc1ccccc1OC | 1.0 | -1.2% | -3.9% | -98.5%* | -5.8% | -2.3%
O=C(O)CCN1C(=O)c2ccc(NC(=O)Cc3ccc(Cl)cc3)cc2C1=O | -32.2* | -0.2% | 0.6% | i | 4.0% | 11.8%
CN(CCO)c1cnccn1 | -1.7 | 3.1% | 0.2% | i | 6.3% | -0.1%
CCN(CC)S(=O)(=O)c1ccc(N/N=C/c2ccc(O)cc2)nc1 | 0.3 | -4.9% | 0.2% | i | -15.1% | 8.9%
CN(C)C(=O)CCc1ccc2c3c([nH]c2c1)[C@]1(CCC2CCCC2)[C@@H](C(=O)N2CCOCC2)C[C@H](CC(=O)NCCCn2ccnc2)C(=O)N1CC3 | -3.1 | · | -0.5% | i | 4.2% | ·
CN1CCN(c2ccc(NC(=O)c3ccc([N+](=O)[O-])o3)cc2Cl)CC1 | -0.7 | · | -4.7% | i | -18.1% | ?
CCCOc1ccccc1NC(=O)/C=C/c1ccc(OC)c(S(=O)(=O)N2CCOCC2)c1 | 0.0 | · | · | i | · | ·
COc1ccc(NC(=O)c2sc3nc4c(cc3c2N)CN(Cc2ccccc2)CC4)cc1OC | · | 17.8µM* | · | · | · | ·
SMILES | CCT modulator | Epigenetic derep | Mm-Cpn inhibitor | pAkt inh | uPA generation | MBNL1 CUG block
C=CCN(CC=C)Cc1ccc(C(=O)OC)o1 | 0.8 | 0.0% | 1.1% | -109.7%* | 1.4% | -4.6%
CCn1cc(CN2CCC(C(=O)Nc3ccc(Oc4cccnc4)cc3)CC2)c(C)n1 | -3.8 | · | -0.5% | i | 2.6% | 1.4%
COC(=O)Cn1cnc2c(cnn2-c2ccc(C)cc2)c1=O | -2.3 | · | -11.8% | i | 6.6% | -8.3%
O=C(/C=C/c1ccco1)Nc1ccc2nc3n(c(=O)c2c1)CCCC3 | -2.6 | 1.1% | -2.0% | i | 2µM* | ?
Cc1ccc(C(=O)COC(=O)CCNS(=O)(=O)c2ccccc2F)cc1 | 0.7 | · | -2.0% | i | 8.1% | ·
O=C(CSc1nc2c(c(=O)n1-c1ccccc1)SCC2)NCC1CCCO1 (stereo not given) | -0.4 | 0.0% | 1.0% | i | 1.2% | 15.1%
N#C/C=C1/NC(=O)c2ccccc2S1 | -1.6 | 2.9% | 0.4% | -109.7%* | 3.8% | 4.6%
Cc1cc(NC(=O)c2ccccc2Cl)no1 | -3.4 | -0.9% | -1.1% | -103.7%* | -5.3% | -3.8%
COc1ccc(CC(=O)Nc2c(C(=O)N3CCN(c4ncccn4)CC3)oc3ccccc23)cc1 | -68.4* | · | -4.9% | i | 0.8% | -7.0%
CCCCSc1nnc(-c2ccc(C)cc2)n1C | 1.6 | 2.6% | 0.2% | -112.5%* | -8.8% | -12.8%
CCN1c2ccccc2NC2C1C(C(C)=O)C(=O)N2c1ccc(Cl)cc1 (stereo not given) | -0.1 | 25.1µM* | 1.4% | i | -19.1% | ?
CCCCN1CCCCC1(C)C(=O)NCc1cccs1 (stereo not given) | 0.2 | · | · | i | · | ·
CC1=CC(c2ccccc2)n2nc(N)nc2N1 (stereo not given) | -86.9* | · | · | i | -0.9% | ·
CCc1ccc(-n2nc3cc(C)c(NC(=O)c4cccc5ccccc45)cc3n2)cc1 | · | 5.1% | · | · | · | ·
CN(C)CCOC(c1ccc(Cl)cc1)c1ccccn1 (stereo not given) | -51.1*! | 1.1% | 0.3% | i | -9.7% | -5.3%
CC(=O)Nc1cccc(NC(=O)c2cccc(-c3ccc(O)cc3)c2)c1 | -70.3* | · | 4.1% | i | -6.3% | -7.6%
CCOc1ccc2[nH]c3c(=O)n(CCc4ccc(OC)cc4)cnc3c2c1 | 0.1 | 25.1µM* | 1.2% | i | -3.7% | -5.8%
Cc1ccc(N2Cc3ccccc3C2=O)cc1 | 0.0 | · | -0.1% | i | 8.91µM* | -5.9%
C=CCOc1c(Cl)cc(CNc2ccc(N(C)C)cc2)cc1OC | -8.7 | -0.7% | 15.8µM* | i | · | ?
